Screening results as filed in PubChem BioAssay.
USP28 inh = inhibitors of human USP28 deubiquitinase; Q96RU2; purified USP28, Ub-rhodamine cleavage fluorescence, 30 min; 47,000 tested, 3% active; AID 1645857; inhibition, % at 25 µM
USP10 inh = inhibitors of human USP10 deubiquitinase | Q14694 | purified USP10, Ub-rhodamine fluorescence, 60 min | inhibition, % at 20 µM | 47,000 tested, 1.1% active | AID 1645856
USP30 inh = inhibitors of human USP30 deubiquitinase. purified USP30, Ub-rhodamine cleavage fluorescence. AID 1645860. inhibition, % at 25 µM. 47,000 tested, 5.3% active
Target sequence (Q70CQ3 whole entry, looked up): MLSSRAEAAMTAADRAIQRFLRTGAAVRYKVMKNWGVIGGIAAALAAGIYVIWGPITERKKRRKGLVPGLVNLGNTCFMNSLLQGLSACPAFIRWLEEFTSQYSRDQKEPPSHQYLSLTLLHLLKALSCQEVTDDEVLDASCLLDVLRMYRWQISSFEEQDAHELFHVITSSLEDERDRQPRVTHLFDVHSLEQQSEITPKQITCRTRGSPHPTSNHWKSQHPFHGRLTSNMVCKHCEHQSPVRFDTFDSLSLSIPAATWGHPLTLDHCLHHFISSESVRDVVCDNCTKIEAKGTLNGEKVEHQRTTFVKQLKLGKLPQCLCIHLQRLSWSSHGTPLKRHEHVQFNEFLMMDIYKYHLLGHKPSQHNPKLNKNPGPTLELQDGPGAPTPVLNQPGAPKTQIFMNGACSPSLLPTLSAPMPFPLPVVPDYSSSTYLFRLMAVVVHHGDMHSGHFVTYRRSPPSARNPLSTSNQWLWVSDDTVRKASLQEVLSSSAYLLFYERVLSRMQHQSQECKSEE
USP8 inh = inhibitors of human USP8 deubiquitinase | 47,000 tested, 4.2% active | purified USP8, Ub-rhodamine cleavage fluorescence, 30 min | P40818 | inhibition, % at 20 µM
USP17 inh = human USP17-like deubiquitinase inhibition. purified USP17, Ub-rhodamine cleavage fluorescence, 3 h. 47,000 tested, 6.5% active. AID 1645855. A8MUK1. inhibition, % at 50 µM
An asterisk follows results filed as active; i = inactive; · = no result given. Only some compounds are listed: those with a hit (about 13% of all), similar ones and a draw of the others. No stated cut-off is given here; in the data, active means inhibition above about 30%; inactive means the rest.

SMILES | USP28 inh | USP10 inh | USP30 inh | USP8 inh | USP17 inh
CCN(CC)c1ccc(NC(=O)c2cnn3c(C(F)F)cc(-c4ccc(OC)cc4)nc23)cc1 | 11 | 3 | 14 | 11 | 16
Cc1ccnc(NS(=O)(=O)c2ccc(NC(=O)c3ccc(S(=O)(=O)N(C)Cc4ccccc4)cc3)cc2)n1 | -30 | 42* | -57 | 40* | ·
Cc1c(S(=O)(=O)N2CCCC2)cc(C(=O)Nc2ccccc2)n1C | 24 | 9 | 9 | 0 | 46*
CC(C)(C)c1nn(-c2ccccc2)c2[nH]c(=O)c(CNCc3cccnc3)cc12 | 14 | 3 | 1 | 5 | 28
COc1cccc(-c2cc(C(=O)Nc3cccc(C)c3)[nH]n2)c1 | -15 | 2 | -19 | -5 | 3
Cc1ccc(NC(=O)Cn2cc(-c3nc(C4CC4)no3)ccc2=O)cc1 | 14 | 17 | 36* | 29 | 15
CC(=O)c1ccc(NC(=O)/C(=C/c2ccco2)n2nnnc2-c2ccccc2)cc1 | 12 | 0 | -128 | 62* | 51*
CC(C)(C)Nc1c(-c2ccc(F)cc2)nc2sc(N3CCN(CC(N)=O)CC3)nn12 | 10 | -2 | 1 | 0 | 0
Nc1c(-c2ccccn2)nsc1C(=O)N1CCN(c2ccccc2)CC1 | 6 | -2 | 8 | 9 | 2
COc1ccc(N2CCn3c(SCC(=O)Nc4ccccc4)nnc32)cc1 | 5 | 5 | 43* | 14 | 26
C[C@@H]1OC2=C(C(=O)c3cccc(O)c3C2=O)[C@H](O)[C@@H]1O | 71* | 49* | 6 | 63* | 80*
O=C(COc1ccccc1-c1nnc(-c2ccccc2)o1)NCCCc1ccccc1 | 11 | 1 | 35* | 12 | 9
O=C(Nc1ccc2nc3n(c(=O)c2c1)CCCC3)c1ccc2c(c1)OCO2 | 1 | -4 | -42 | -4 | -8
COC(=O)c1ccc(C(=O)OC)c(N2C(=O)CSCC2=O)c1 | 13 | 7 | 49* | 36* | 20
Cn1c(SCc2ccccc2Cl)nnc1-c1csc(-c2cccnc2)n1 | 7 | 0 | 16 | -124 | -3
O=C(CCCn1c(=O)[nH]c2ccc(Br)cc2c1=O)N1CCc2ccccc2C1 | 23 | 6 | 31* | 9 | 9
COC[C@H]1CCCN1C(=O)CC[C@H]1CNC(=O)[C@@H]2[C@@H](CCN2C(C)C)N1C | 28 | 1 | 2 | 41* | -42
COc1ccc(-c2nc(CNC(=O)COc3ccc(C)cc3)cs2)cc1 | 7 | 7 | 12 | 7 | 57*
Cc1ccc(S(=O)(=O)c2cnc(SCC(=O)Nc3ccc(Cl)cc3)nc2N)cc1C | 48* | 5 | 39* | 23 | 80*
Cc1cnc(C(=O)N2C[C@H]3C[C@H]4[C@](C2)(CN(Cc2ccc(Cl)cc2)S4(=O)=O)O3)cn1 | -1 | 0 | 7 | -118 | -7
Cc1nn(C)c2sc(C(=O)N(Cc3ccccn3)Cc3ccccn3)cc12 | 5 | 0 | 9 | 9 | 2
Cc1ccc(C(=O)N2C[C@@H](O)[C@H](N3CCc4ccccc4C3)C2)cn1 | -3 | -1 | -20 | 2 | -6
CCNc1oc(-c2ccc(S(=O)(=O)N3CCCCC3)cc2)nc1C#N | 7 | 4 | 3 | 4 | 63*
COc1ccc(CCN(C)C(=O)COc2ncnc3ccccc23)cc1OC | -182 | 1 | 32* | 23 | ·
CCn1cc2c(n1)C(COC)CN(C(=O)c1cc(C)nn1CC)C2 (stereo unspecified) | 25 | 1 | 54* | -95 | 65*
SMILES | USP28 inh | USP10 inh | USP30 inh | USP8 inh | USP17 inh
CCc1ccc(OCC(=O)NCc2csc(-c3ccc(OC)cc3)n2)cc1 | 0 | 11 | -3 | -8 | -14
Cc1ccc(-c2cc(C(F)F)n3ncc(C(=O)Nc4ccc5c(c4)OCO5)c3n2)cc1 | 10 | -1 | 11 | 47* | 22
COc1ccc(CCNC(=O)Cn2c(=O)c3sccc3n(Cc3ccccc3C#N)c2=O)cc1OC | 12 | 2 | 24 | 13 | 12
CC(=O)c1ccc(NC(=O)C2CCN(c3cncnc3N3CCCC3)CC2)cc1 | 89* | 1 | -12 | -3 | -14
CCOc1ccc2[nH]c3c(=O)n(CCc4ccc(OC)cc4)cnc3c2c1 | 15 | 27 | 13 | 5 | 67*
Cc1cccc(S(=O)(=O)Nc2ccc(-c3nc4ccc(C)cc4s3)cc2)c1 | -28 | -6 | -176 | -16 | -1
Cc1nn(C)c(NC(=O)Nc2ccc(F)cc2F)c1C1=CCCCC1 | -11 | -1 | -8 | -2 | 0
COc1ccc(C(=O)N2CCN(Cc3cc(=O)n4ccccc4n3)CC2)cc1 | 18 | 0 | 36* | 21 | 20
